Results as given in the supplement of paper PMC13380429.

System: Vero E6 infected with SARS-CoV-2
Assay: inhibition of SARS-CoV-2 cytopathic effect; higher = more antiviral protection, active = above 15
Conditions: 48 h

Measured: inhibition of SARS-CoV-2 cytopathic effect

COc1cc(Nc2ncc3c(n2)-c2ccc(Cl)cc2C(c2c(F)cccc2OC)=NC3)ccc1C(=O)O [alisertib]
inactive: 1 nM -2.11% | 8.33 nM 0.41% | 100 nM -2.08% | 833.33 nM 0.49% | 10000 nM -5.87%

Cc1cccc(C(=O)O)c1O [hydroxytoluic-acid]
inactive: 1 nM -9.06% | 8.33 nM -7.41% | 100 nM -5.24% | 833.33 nM -2.47% | 10000 nM -10.5%

O=C(N/N=C/c1ccc(O)c(O)c1)c1cc2ccccc2cc1O [dynasore]
inactive: 1 nM -1.99% | 8.33 nM 1.05% | 100 nM -1.82% | 833.33 nM -0.26% | 10000 nM 0.04%

Cn1c(=O)[nH]c2ncn(C)c2c1=O [paraxanthine]
inactive: 1 nM 1.63% | 8.33 nM 1.68% | 100 nM 0.01% | 833.33 nM 2.99% | 10000 nM -0.26%

CNCC(=O)O [sarcosine]
inactive: 1 nM 0.02% | 8.33 nM 0.73% | 100 nM 0.05% | 833.33 nM 2.03% | 10000 nM 0.53%

COc1ccc(CN(CCN(C)C)c2ccccn2)cc1 [mepyramine]
inactive: 1 nM -3.35% | 8.33 nM -2.48% | 100 nM -1.11% | 833.33 nM 2.27% | 10000 nM 1.04%

COc1cc2c3cc1Oc1cc(ccc1O)C[C@@H]1c4c(cc(OC)c(O)c4Oc4ccc(cc4)C[C@@H]3N(C)CC2)CC[N+]1(C)C [tubocurarine]
inactive: 1 nM -3.23% | 8.33 nM -3.95% | 100 nM -2.68% | 833.33 nM 0.38% | 10000 nM 1.45%

COc1cc2c(Oc3ccc(NC(=O)C4(C(=O)Nc5ccc(F)cc5)CC4)cc3F)ccnc2cc1OCCCN1CCOCC1 [foretinib]
inactive: 1 nM -0.07% | 8.33 nM -1.17% | 100 nM 2.06% | 833.33 nM -5.86% | 10000 nM -22.4%

CCn1c(=O)/c(=C2\Sc3ccccc3N2C)s/c1=C\c1cccc[n+]1CC
inactive: 1 nM -0.41% | 8.33 nM 2.22% | 100 nM -0.82% | 833.33 nM -0.9% | 10000 nM -6.25%
